From PubChem
ATXN viability – reduces viability in counter-screen for ATXN expression inhibitors. S2 cells (HEK-293 line with an ATXN2-luciferase reporter) viability, CellTiter-Fluor protease fluorescence, 24 h. Potency, µM (series often up to 56.7 µM), hits mostly cytotoxic. 400,000 tested, 0.49% active. AID 651635; further: potency means the concentration at half of the fitted maximal effect; nearly all actives have a fitted effect of over 40% in size
LDHA block – blocks human lactate dehydrogenase A; purified LDHA, NADH/diaphorase-resazurin fluorescence; active compounds read low; activity change, % (values are at about 110 or 230 µM); 480,000 tested, 0.15% active; AID 1347041; in the data active means activity change below about -30%; inconclusive means mostly about -25% to -30%;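 further: plate controls were DMSO wells for no effect and wells without enzyme for full effect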
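Remaining NADH was detected by diaphorase (0.133 mg/mL) converting 37 µM resazurin to fluorescent resorufin, read at 0 and 20 minutes. The preceding 5-minute room-temperature reaction used 2 nM LDHA, 0.2 mM sodium pyruvate and 0.06 mM NADH at pH 7.4.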
HepG2 tox – kills HepG2 cells in TGF-b inhibitor counter-screen | HepG2 CAGA-GFP viability, ATP luminescence, 18 h | Potency, µM (highest dose often 46.1 µM), without a hit: at the top dose activity change, negative = cytotoxicity, actives largely listed as cytotoxic | 410,000 tested, 0.76% active | AID 588856; further: potency means the concentration at half of the fitted maximal effect
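HepG2 CAGA-GFP cells (1000/well, DMEM with 1% FBS) received compound, then TGF-beta at 500 pg/mL final, and were incubated 18 hours at 37 degrees C. Viability was read by CellTiter-Glo luminescence. Media-only wells were set as complete cell-killing and DMSO as no toxicity.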
TGFb SMAD3 inh – inhibitors of TGF-b signaling. 410,000 tested, 1.2% active. HepG2 CAGA-GFP TGF-b/SMAD3 reporter, GFP fluorescence, 18 h; TGF-beta stimulated, 500 pg/mL final. Potency, µM (doses to about 46.1 µM), for the others: at the highest dose activity, negative = inhibition, most hits filed as inhibitors; further: potency means the concentration at half of the fitted maximal effect; on the % scale 0 is the no-effect control and ±100 the full control effect; nearly all actives have a fitted effect of over 65% in size
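HEPG2 CAGA-GFP reporter cells (1000/well, DMEM with 1% FBS) received compounds, then recombinant TGF-beta at 500 pg/mL final for 18 hours at 37 degrees C. Per-cell GFP summed per well was normalised to unstimulated and stimulated DMSO controls before curve fitting.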
IDH1 R132H inh – human IDH1 R132H inhibition. AID 602179. Potency, µM (top dose mostly 76.6 µM), for the others: at the highest dose activity change, negative = inhibition, usual class: inhibitors. IDH1-R132H enzyme, NADPH consumption, diaphorase/resazurin fluorescence. O75874. 390,000 tested, 0.093% active; further: potency means the concentration at half of the fitted maximal effect; on the % scale 0 is the no-effect control and ±100 the full control effect; nearly all actives have a fitted effect of over 65% in size
Target sequence (O75874 whole entry R132H, stated change not applied): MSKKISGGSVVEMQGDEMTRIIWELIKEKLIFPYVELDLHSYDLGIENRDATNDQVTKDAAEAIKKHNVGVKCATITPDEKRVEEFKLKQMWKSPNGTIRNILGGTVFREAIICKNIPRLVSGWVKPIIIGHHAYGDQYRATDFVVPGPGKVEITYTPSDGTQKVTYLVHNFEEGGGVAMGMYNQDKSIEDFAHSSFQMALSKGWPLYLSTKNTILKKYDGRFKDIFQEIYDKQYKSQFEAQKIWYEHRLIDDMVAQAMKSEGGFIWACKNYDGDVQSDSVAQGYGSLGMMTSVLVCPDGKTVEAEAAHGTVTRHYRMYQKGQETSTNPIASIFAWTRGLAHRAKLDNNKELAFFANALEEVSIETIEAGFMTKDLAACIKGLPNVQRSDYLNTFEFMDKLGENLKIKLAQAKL
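IDH1-R132H (0.5 ug/mL dispensed) in pH 7.5 Tris buffer was preincubated 30 min with compound, then given a substrate mix of 0.016 mM NADPH and 2 mM alpha-KG for 80 min at room temperature; remaining NADPH was read by diaphorase/resazurin fluorescence.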
ATXN2 expr inh – reduces ATXN2 reporter expression in HEK-293 cells | 360,000 tested, 0.72% active | HEK-293 ATXN2-luciferase reporter, luminescence, 24 h | Potency, µM (series often up to 57 µM), for the others: top-dose activity change, negative = inhibition, usual class: inhibitors; further: potency means the concentration at half of the fitted maximal effect; on the % scale 0 is the no-effect control and ±100 the full control effect; nearly all actives have a fitted effect of over 55% in size
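ATXN2-luciferase reporter cells (luciferase flanked by upstream and downstream ATXN2 gene portions) were treated 24 h at 37 °C with compounds at up to 57 uM. SteadyGlo luminescence gave expression; GF-AFC fluorescence gave viability.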
Resorufin autofl – autofluorescence interference, mutant IDH1 hit counter-screen. 750 tested, under 10 active. inhibition of signal, % at 51.2 µM. AID 623980. Resorufin detection reagent fluorescence interference, cell-free. shares compounds with IDH1 R132H inh;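 further: 0% = wells with normal resorufin and full inhibition = wells lacking resorufin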
WT IDH1 inh – wild-type IDH1 (human) inhibition counterscreen; WT IDH1 enzyme, NADPH diaphorase/resazurin fluorescence; shares compounds with IDH1 R132H inh; Potency, µM (highest dose often 115 µM), for inactives: top-dose activity change, negative = inhibition, usual class: inhibitors; 750 tested, 9% active;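 further: potency means the concentration at half of the fitted maximal effect; 0% = full WT IDH1 enzyme control and full inhibition = no enzyme wells; nearly all actives have a fitted effect of over 55% in size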
Target sequence (O75874 whole entry, looked up): as the sequence (O75874 whole entry R132H, stated change not applied) above, with H132R counted along it
mIDH1 confirm – inhibits human mutant IDH1 enzyme in cherrypick confirmation | Potency, µM (series often up to 76.6 µM), without a hit: top-dose activity change, negative = inhibition, most hits filed as inhibitors | IDH1 R132H enzyme, NADPH diaphorase/resazurin fluorescence | shares compounds with IDH1 R132H inh | 750 tested, 83% active; further: potency means the concentration at half of the fitted maximal effect; nearly all actives have a fitted effect of over 50% in size
* hit, by the source's call; i = inactive; ? = inconclusive; / = no result shown; [ ] = dose if it differs, or a comment. This is a sample that favours compounds with a hit; in the whole collection about 2.2% have one here. Unless noted, the call rests on the fitted dose curve; in most records, active means well fitted curve in the direction sought with a large enough effect; inconclusive means small, poorly fitted or top-dose-only effect, or another doubt; inactive means no such curve, though single readings can be large; an effect the other way counts as inactive or inconclusive.

SMILES	ATXN viability	LDHA block	HepG2 tox	TGFb SMAD3 inh	IDH1 R132H inh	ATXN2 expr inh	Resorufin autofl	WT IDH1 inh	mIDH1 confirm
N#C/C(=C\c1ccccc1OCc1ccc(C(=O)O)cc1)C(=O)Nc1ccc(O)cc1	i	-3	6%	4%	?	-10%	0	-26%	40µM*
COc1ccc(N(C(=O)/C=C\C(=O)Nc2ccc(Cl)cc2)C(C(=O)NCc2ccco2)c2ccc(C)cc2)cc1 (configuration not stated)	/	-1	-45%	13µM*	?	/	0	4%	-11%
N#CCSc1nnc(COc2cccc3ccccc23)n1-c1ccccc1	?	-1	-32%	?	4%	?	/	/	/
Cc1c(C(=O)Oc2ccc(-c3cnc4ccccc4n3)cc2)cccc1[N+](=O)[O-]	i	-5	-4%	1%	?	53%	4	31%	50µM*
Cn1cccc1C(C(=O)NC1CCCCC1)N(C(=O)Cc1cccs1)c1ccc2c(c1)OCO2 (configuration not stated)	i	2	0%	-9%	?	3%	7	0%	11µM*
O=C(Cn1ncc(N2CCOCC2)c(Cl)c1=O)c1ccc(Cl)cc1	?	-4	-27%	-3%	4%	0%[11.3 µM]	/	/	/
CCO[C@H]1OC(C(=O)NC2CC2)=C[C@@H](c2c[nH]c3ccccc23)[C@@H]1CCCO	i	-2	0%	4%	-2%	8%	/	/	/
CCCOc1ccc(C(=O)NCCO)cc1	i	-2	0%	-2%	1%	2%	/	/	/
Cc1c(CCC(C)C)c(-n2ccnc2C)n2c(nc3ccccc32)c1C#N	?	-1	-1%	5%	?	-17%	-4	10%	?
CCn1c(CN2CCOCC2)nc2cc(NC(=O)c3cc(OC)c(OC)c(OC)c3)ccc21	i	-1	-15%	-14%	-19%	8%	/	/	/
COc1cccc(C2c3c(-c4ccccc4)n[nH]c3C(=O)N2c2ccc(C(=O)O)cc2)c1 (configuration not stated)	i	-3	-3%	?	?	2%	1	?	20µM*
O=C(c1ccncc1)N1N=C(c2ccc(Br)cc2)CC1c1ccccc1O (configuration not stated)	i	-4	-25%	?	35µM*	?	1	2%	16µM*
O=C(Nc1ccc(F)c(Cl)c1)c1cc(C2CCCN(S(=O)(=O)c3cccs3)C2)on1 (configuration not stated)	?	-7	-15%	8%	/	-13%	/	/	/
Cc1cc(C(=O)COC(=O)c2ccc(NC(=O)CC#N)cc2)c(C)n1-c1ccc(OC(F)F)cc1	i	-5	1%	0%	1%	-12%	/	/	/
NC(=O)C1CCN(C(=O)c2ccc(NS(=O)(=O)c3ccc(F)c(F)c3)cc2)CC1	i	-4	-2%	1%	0%	1%	/	/	/
CCOc1ccc(Nc2c(S(=O)(=O)c3ccccc3)cnc3ccc(F)cc23)cc1	i	3	-23%	?	-14%	?	/	/	/
